Inconclusive results are not listed. Where a structure was tested more than once in an assay, its records may differ in their call. Calls of active or inactive are those of the source. Rule for the calls: active = hit-call score of the fitted dose curve at least 0.9, where 1 is the maximum; inconclusive = response in the unintended direction; inactive = score below 0.9.
tested on: frog Estrogen Receptor (ESR2), gene 100174814; experiment: ATG_frER2_XSP1: Attagene TRANS-FACTORIAL Multi-Species (XSP1) HepG2 Assay for frog Estrogen Receptor (ESR2) (AID 2283774)
Procedure, shortened: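 HepG2 cells transiently transfected with GAL4-UAS reporter units expressing chimeric frog ER-Gal4; 3 nM 6-alpha-fluorotestosterone present. After 24 h dosing, reporter mRNA quantified by RT-PCR and capillary electrophoresis; gain-of-signal fitted relative to DMSO.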

Structure (SMILES) | AC50 | outcome
CC(C)CCCCCCc1ccc(O)cc1 | 0.752 µM (active) | –
O=C(c1ccc(O)cc1O)c1ccc(O)cc1O | 0.519 µM (active) | –
Oc1ccc(C(c2ccc(O)cc2)C(Cl)(Cl)Cl)cc1 | 0.0342 µM (active) | –
CC(C)(c1ccc(O)cc1)c1ccc(O)cc1 | 0.374 µM (active) | –
CC(=O)S[C@@H]1CC2=CC(=O)CC[C@]2(C)[C@H]2CC[C@@]3(C)[C@@H](CC[C@@]34CCC(=O)O4)[C@H]12 | 48.6 µM (active) | –
CC1(C)C(C=C(Cl)Cl)C1C(=O)OCc1cccc(Oc2ccccc2)c1 (configuration not stated) | 2.79 µM (active) | –
C#C[C@]1(O)CC[C@H]2[C@@H]3CCC4=CC(=O)CC[C@@H]4[C@H]3CC[C@@]21CC | 1 µM (active) | inactive
CCCCC(CC)COC(=O)c1ccccc1C(=O)O (configuration not stated) | 61.8 µM (active) | –
C=CCOC(Cn1ccnc1)c1ccc(Cl)cc1Cl (configuration not stated) | 11.6 µM (active) | –
CCCCC(CC)CN1C(=O)C2C3C=CC(C3)C2C1=O (configuration not stated) | 25.4 µM (active) | –

tested on: not listed separately; experiment: ACEA_AR_agonist_AUC_viability: ACEA Biosciences xCELLigence Real-Time Cell Analysis on Androgen Receptor Agonism for Viability (AID 2283775);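 for AC50: viability read 80 hours after compound addition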
Procedure, shortened: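 Read-out is area under the impedance curve at 80 h post-dose in 22Rv1 cells, with DMSO as baseline and signal loss taken as reduced viability. Compounds ran in duplicate from 100 uM final.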

Structure (SMILES) | AC50 | outcome
CCCCOC(=O)C(C)Oc1ccc(Oc2ccc(C(F)(F)F)cn2)cc1 (configuration not stated) | 43.1 µM (active) | –
CC(C)CCCCCCc1ccc(O)cc1 | 10.7 µM (active) | –
N#CSCSc1nc2ccccc2s1 | 19.4 µM (active) | –
O=C(O)c1ccccc1 | – | inactive
Oc1ccc(C(c2ccc(O)cc2)C(Cl)(Cl)Cl)cc1 | 20.9 µM (active) | –
CC(C)(c1ccc(O)cc1)c1ccc(O)cc1 | 41.4 µM (active) | –
Cc1nn(C)c(Oc2ccccc2)c1C=NOCc1ccc(C(=O)OC(C)(C)C)cc1 | 13 µM (active) | –
CCCN(CCC)C(=O)SCC | – | inactive
CC1(C)C(C=C(Cl)Cl)C1C(=O)OCc1cccc(Oc2ccccc2)c1 (configuration not stated) | 30.8 µM (active) | –
CCCCCCC(C)OC(=O)COc1nc(F)c(Cl)c(N)c1Cl (configuration not stated) | 22.9 µM (active) | –
COC(=O)c1ccc(I)cc1S(=O)(=O)NC(=O)Nc1nc(C)nc(OC)n1 | – | inactive
CCCN(CCC)c1c([N+](=O)[O-])cc(C(F)(F)F)c(N)c1[N+](=O)[O-] | 14.9 µM (active) | –
CCCCCOC(=O)COc1cc(N2C(=O)C3=C(CCCC3)C2=O)c(F)cc1Cl | 78.1 µM (active) | –
CCCCC(CC)COC(=O)c1ccccc1C(=O)O (configuration not stated) | – | inactive
CCCOC(=O)c1ccc(C(=O)OCCC)nc1 | – | inactive
CCCCOCCOCCOCc1cc2c(cc1CCC)OCO2 | 65 µM (active) | –
C=CCOC(Cn1ccnc1)c1ccc(Cl)cc1Cl (configuration not stated) | 66.4 µM (active) | –
COC(=O)CSc1cc(N=c2sc(=O)n3n2CCCC3)c(F)cc1Cl | – | inactive
CCN(CC)C(=O)c1cccc(C)c1 | – | inactive
CCCCC(CC)CN1C(=O)C2C3C=CC(C3)C2C1=O (configuration not stated) | 81.6 µM (active) | –

tested on: frog Estrogen Receptor (ESR1), gene 398734; experiment: ATG_frER1_XSP1: Attagene TRANS-FACTORIAL Multi-Species (XSP1) HepG2 Assay for frog Estrogen Receptor (ESR1) (AID 2283777)
Procedure, shortened: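 HepG2 cells transiently transfected with frog ER–GAL4 chimera and GAL4-UAS reporter, with 3 nM 6-alpha-fluorotestosterone present; 24 h dosing, reporter mRNA quantified by RT-PCR and capillary electrophoresis, gain of signal versus DMSO.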

Structure (SMILES) | AC50 | outcome
CC(C)CCCCCCc1ccc(O)cc1 | 0.189 µM (active) | –
O=C(c1ccc(O)cc1O)c1ccc(O)cc1O | 0.544 µM (active) | –
CC(C)(c1ccc(O)cc1)c1ccc(O)cc1 | 0.163 µM (active) | –
CC(=O)S[C@@H]1CC2=CC(=O)CC[C@]2(C)[C@H]2CC[C@@]3(C)[C@@H](CC[C@@]34CCC(=O)O4)[C@H]12 | – | inactive
CC1(C)C(C=C(Cl)Cl)C1C(=O)OCc1cccc(Oc2ccccc2)c1 (configuration not stated) | – | inactive
C#C[C@]1(O)CC[C@H]2[C@@H]3CCC4=CC(=O)CC[C@@H]4[C@H]3CC[C@@]21CC | 0.222 µM (active) | inactive
CCCCC(CC)COC(=O)c1ccccc1C(=O)O (configuration not stated) | 13.6 µM (active) | –
C=CCOC(Cn1ccnc1)c1ccc(Cl)cc1Cl (configuration not stated) | 3.63 µM (active) | –
CCCCC(CC)CN1C(=O)C2C3C=CC(C3)C2C1=O (configuration not stated) | – | inactive

target: chicken Estrogen Receptor (ESR1), ESR1 (gene 396099) (UniProt P06212); experiment: ATG_chERa_XSP1: Attagene TRANS-FACTORIAL Multi-Species (XSP1) HepG2 Assay for chicken Estrogen Receptor (ESR1) (AID 2283779)
Procedure, shortened: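 HepG2 cells transiently transfected with GAL4-UAS reporter units for chimeric chicken ERα-Gal4, dosed 24 h with 3 nM 6-alpha-fluorotestosterone present. Reporter mRNA by RT-PCR and capillary electrophoresis; gain-of-signal fit versus DMSO.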

chicken Estrogen Receptor (ESR1), ESR1 (gene 396099), sequence (P06212 whole entry, looked up, the tested form may be a part): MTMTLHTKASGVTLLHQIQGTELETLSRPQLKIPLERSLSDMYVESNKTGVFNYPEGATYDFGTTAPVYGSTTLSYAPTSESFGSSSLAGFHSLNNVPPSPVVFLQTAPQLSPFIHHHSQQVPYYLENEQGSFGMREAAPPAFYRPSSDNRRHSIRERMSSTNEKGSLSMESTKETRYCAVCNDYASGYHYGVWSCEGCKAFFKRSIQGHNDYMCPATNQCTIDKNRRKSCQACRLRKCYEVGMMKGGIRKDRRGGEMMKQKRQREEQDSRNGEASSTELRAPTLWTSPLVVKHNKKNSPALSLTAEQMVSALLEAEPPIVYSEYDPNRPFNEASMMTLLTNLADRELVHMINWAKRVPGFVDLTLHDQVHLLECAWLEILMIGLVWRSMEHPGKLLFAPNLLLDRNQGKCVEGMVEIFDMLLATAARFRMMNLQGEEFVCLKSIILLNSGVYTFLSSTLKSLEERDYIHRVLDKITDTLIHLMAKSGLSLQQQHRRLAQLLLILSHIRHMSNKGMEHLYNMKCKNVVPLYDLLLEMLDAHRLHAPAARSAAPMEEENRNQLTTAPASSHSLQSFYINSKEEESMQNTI

Structure (SMILES) | AC50 | outcome
CC(C)CCCCCCc1ccc(O)cc1 | 0.357 µM (active) | –
O=C(c1ccc(O)cc1O)c1ccc(O)cc1O | 3.09 µM (active) | –
Oc1ccc(C(c2ccc(O)cc2)C(Cl)(Cl)Cl)cc1 | – | inactive
CC(C)(c1ccc(O)cc1)c1ccc(O)cc1 | 0.2 µM (active) | –
CC(=O)S[C@@H]1CC2=CC(=O)CC[C@]2(C)[C@H]2CC[C@@]3(C)[C@@H](CC[C@@]34CCC(=O)O4)[C@H]12 | – | inactive
CC1(C)C(C=C(Cl)Cl)C1C(=O)OCc1cccc(Oc2ccccc2)c1 (configuration not stated) | – | inactive
C#C[C@]1(O)CC[C@H]2[C@@H]3CCC4=CC(=O)CC[C@@H]4[C@H]3CC[C@@]21CC | 0.404 µM (active) | inactive
CCCCC(CC)COC(=O)c1ccccc1C(=O)O (configuration not stated) | 27.4 µM (active) | –
C=CCOC(Cn1ccnc1)c1ccc(Cl)cc1Cl (configuration not stated) | 26.1 µM (active) | –
CCCCC(CC)CN1C(=O)C2C3C=CC(C3)C2C1=O (configuration not stated) | 0.306 µM (active) | –

Reference: PubChem BioAssay (EPA / NIEHS)
